# Values joined by “and” are separate entries in the source; they are usually repeats but may differ in a detail not shown here. Equal entries are not always repeated. Results filed as inconclusive are left out. A number with no mark means an inactive call. Active and inactive are the calls of the source. Calls follow the shape of the dose curve; as a rule, active = well fitted cell-killing curve with a large enough effect; inconclusive = small, poorly fitted or top-dose-only effect; inactive = flat fitted curve, though single readings scatter.
# Assay: Cellular viability qHTS for adrenocortical cancer (ACC) cell line SW-13 (AID 1963989); also: nearly all actives have a fitted effect of over 65% in size;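 as to activity (max response): cells grown in serum-free medium with ITS supplement; % is scaled to controls: 0 for no effect and ±100 for the full control effect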
# Conditions: SW-13 ACC cells viability, CellTiter-Glo, 48 h; activity (max response): hits give low values
# Procedure, shortened: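 SW-13 cells in ITS-supplemented serum-free DMEM were plated overnight, then exposed for 48 h at 37C to compound titrations (up to 46 uM final). Viability was read by CellTiter-Glo luminescence; four-parameter logistic fits gave IC50 and efficacy.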
# Potency is read from the fitted curve at half-maximal effect.
Structure (SMILES),Potency,activity (max response)
CC1(COc2ccc3c(c2)ncn3-c2ccc3cccc(N4CCC(N)CC4)c3n2)COC1,25.1 µM (active),
O=C(O)c1cn(C2CC2)c2cc(N3CCNCC3)c(F)cc2c1=O,,-3.87% and 6.05%
O=C(O)CCCCC(CCSCc1ccccc1)SCc1ccccc1 (configuration not stated),,-7.05%
Cc1c(C(=O)NN2CCCCC2)nn(-c2ccc(Cl)cc2Cl)c1-c1ccc(Cl)cc1,28.2 µM (active),
COc1ccc(COc2ccc(Cc3cnc(N)nc3N)cc2OC)cc1,,-16.4%
O=C1c2c(O)cccc2Cc2cccc(O)c21,,5.31%
Nc1nc(NCCNc2ncc(-n3ccnc3)c(-c3ccc(Cl)cc3Cl)n2)ccc1[N+](=O)[O-],,-10%
C#Cc1cccc(Nc2ncnc3cc(OCCOC)c(OCCO)cc23)c1,6.31 µM (active),
N#CNC(=NCCCCCCOc1ccc(Cl)cc1)Nc1ccncc1,0.0398 µM (active),
Cc1[nH]nc(C(F)(F)F)c1Cc1sc2c(c1C(=O)N1C[C@](C)(O)CO1)c(=O)n(C)c(=O)n2C(C)C,,14.8%
N=C(N)c1ccc(OCCCCCOc2ccc(C(=N)N)cc2)cc1,16.4 µM (active) and 15.8 µM (active),
Cc1cc(-c2ccc(CC(=O)Nc3ccc(-c4cccnc4)cc3)cc2)ccn1,,-19.6%
Cc1ccnc2c1NC(=O)c1cccnc1N2C1CC1,,-0.191%
COc1ccccc1OC(=O)Oc1ccccc1OC,,1.52%
COc1ccc2c(c1)CC[C@@H](CN(C)CC(=O)O)[C@H]2c1ccccc1,,12.6%
C[C@@H]1COCCN1c1cc(=O)n2c(n1)N(Cc1cncc(Cl)c1)[C@H](C(F)(F)F)CC2,,2.98%

# Assay: Cellular viability qHTS for adrenocortical cancer (ACC) cell line NCI-H295R (AID 1963990); also: nearly all actives have a fitted effect of over 60% in size
# Conditions: CellTiter-Glo ATP luminescence, 48 h; series mostly up to 46.1 µM
# Procedure, shortened: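 Luminescent ATP read-out (CellTiter-Glo, 20 min RT) after 48 h drug exposure of NCI-H295R cells; a titration up to 46 uM final. Data normalized to doxorubicin (100% inhibition) and DMSO (0%); 4-parameter fit gives IC50, max response.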
row,Structure (SMILES),Potency
1,O=C(N[C@@H](c1ccccc1)[C@@H]1CCCCN1)c1cccc(C(F)(F)F)c1Cl,8.91 µM (active)
2,CCCCCCCCCCCC(CC1OC(=O)C1CCCCCC)OC(=O)C(CC(C)C)NC=O (configuration not stated),inactive
3,CS(=O)(=O)N(Cc1ccco1)CC(O)Cn1c2ccccc2c2ccccc21 (configuration not stated),inactive
4,O=c1ncn2nc(Sc3ccc(F)cc3F)ccc2c1-c1c(Cl)cccc1Cl,inactive
5,COc1ccccc1[C@H](c1cccc2ccccc12)[C@@](C)(C#N)C(=O)N1CCC(c2cccc(C(F)(F)F)c2)CC1,inactive
6,O=C1c2c(O)ccc(O)c2C(=O)c2c(NCCNCCO)ccc(NCCNCCO)c21,4.11 µM (active) and 3.98 µM (active)
7,CCc1c2c(nc3ccc(O)cc13)-c1cc3c(c(=O)n1C2)COC(=O)[C@]3(O)CC,1.26 µM (active)
8,O=C(Nc1nc2cccc(-c3ccc(CN4CCS(=O)(=O)CC4)cc3)n2n1)C1CC1,28.2 µM (active)
9,CC1(COc2ccc3c(c2)ncn3-c2ccc3cccc(N4CCC(N)CC4)c3n2)COC1,14.1 µM (active)
10,O=C(O)c1cn(C2CC2)c2cc(N3CCNCC3)c(F)cc2c1=O,inactive
11,CCOC(=O)[C@H](CCc1ccccc1)N[C@H]1CCc2ccccc2N(CC(=O)O)C1=O,inactive
12,Cc1c(C(=O)NN2CCCCC2)nn(-c2ccc(Cl)cc2Cl)c1-c1ccc(Cl)cc1,20.6 µM (active) and 28.2 µM (active)
13,Cc1cc(Nc2cc(NC(=O)c3c(Cl)cccc3Cl)ccn2)nc(N)n1,7.08 µM (active)
14,CC(=O)c1c(C)c2cnc(Nc3ccc(N4CCNCC4)cn3)nc2n(C2CCCC2)c1=O,25.1 µM (active)
15,Nc1nc(NCCNc2ncc(-n3ccnc3)c(-c3ccc(Cl)cc3Cl)n2)ccc1[N+](=O)[O-],inactive
16,N#CNC(=NCCCCCCOc1ccc(Cl)cc1)Nc1ccncc1,0.0158 µM (active)
17,Cc1cc(-c2ccc(CC(=O)Nc3ccc(-c4cccnc4)cc3)cc2)ccn1,inactive
18,Cc1ccnc2c1NC(=O)c1cccnc1N2C1CC1,inactive
19,COc1cc(C(=O)N2CCC(N3CCN(C)CC3)CC2)ccc1Nc1ncc2c(n1)N(C)c1ccccc1C(=O)N2C,12.6 µM (active)
20,C[N+](C)([O-])CCNc1ccc(NCC[N+](C)(C)[O-])c2c1C(=O)c1c(O)ccc(O)c1C2=O,inactive
21,C[C@@H]1COCCN1c1cc(=O)n2c(n1)N(Cc1cncc(Cl)c1)[C@H](C(F)(F)F)CC2,inactive

# — PubChem BioAssay (NCATS)
